# Measured values published in PubChem BioAssay AID590 (National Center for Advancing Translational Sciences (NCATS), 2007).
# Screen size: about 59,000 compounds; about 6,500 (11%) were called active. Roughly 15% stayed inconclusive and do not appear here. Cut-off read from the data, not from the text of the source: active = max dye-equivalent concentration above about 10 nM; inconclusive = mostly about 1.1 nM to 9.6 nM; inactive = weaker than that. Shown is part of a subset that was picked to be rich in actives.
# Test: qHTS Assay for Spectroscopic Profiling in A350 Spectral Region
# Conditions: Compound autofluorescence, 340/450 nm, Alexa 350 dye-equivalents; hits give high values
row,SMILES,max dye-equivalent concentration
1,Cc1ccc(C(c2nnnn2CS(=O)(=O)c2ccc(C)cc2)N2CCC(C(N)=O)CC2)cc1 (configuration not stated),inactive
2,Cc1cccc(NC(=O)CSc2nnc(CCCCCNC(=O)OC(C)(C)C)o2)c1C,inactive
3,Oc1ccc2nc(Cc3ccccc3)[nH]c2c1,inactive
4,CC(=O)OC(C(=O)NC1CCCCC1)c1ccccc1 (configuration not stated),inactive
5,Cc1cccn2c(=O)c3cc(C(=O)N4COCC4(C)C)n(C)c3nc12,900 nM (active)
6,CNc1nc(-c2ccccc2OC)nc2ccccc12,inactive
7,Cc1nc2cnc(N3CCNCC3)nc2n(CCc2ccccc2)c1=O,60 nM (active)
8,COCCn1c(=O)c(CCc2ccccc2)nc2cncnc21,88 nM (active)
9,Cc1ccc(S(=O)(=O)N2CCC(C(=O)OCC(=O)N3CC(=O)Nc4ccccc43)CC2)cc1,inactive
10,O=C(CCN1C(=O)c2ccncc2C1=O)Nc1ccc2c(c1)OCCO2,inactive
11,CCc1ccccc1NC(=O)CSc1nnc([C@@H](NC(=O)OC(C)(C)C)C(C)C)o1,inactive
12,FC(F)(F)c1cc(-c2cccs2)nc(NCc2ccco2)n1,16 nM (active)
13,OCCN1CCN(CC/C=C2\c3ccccc3Sc3ccc(C(F)(F)F)cc32)CC1,inactive
14,CCCn1nnc2sc3c(c2c1=O)CCC(C)C3 (configuration not stated),32 nM (active)
15,O=C(NCC12CC3CC(C1)CC(CNC(=O)N1CCCC1)(C3)C2)N1CCCC1,inactive
16,Cc1csc(NC(=O)CN2CCCCCC2)n1,inactive
17,COc1ccc(CNc2ncncc2-c2ccccc2OC)c(OC)c1,inactive
18,COc1ccc(-c2cc(C(=O)NC(C(=O)O)C(C)C)c(C)o2)cc1OC (configuration not stated),inactive
19,c1ccc(CCn2nnnc2CN2CCN(C3CCCC3)CC2)cc1,inactive
20,Cc1cc(C)c(C#N)c(SCc2ccccc2C(=O)O)n1,13 nM (active)
21,CCOC(=O)C1C(=O)NC(N2CCN(c3ccccc3)CC2)=NC1c1ccco1 (configuration not stated),inactive
22,CN1C(=O)c2ccc(NC(=O)c3c(F)c(F)c(F)c(F)c3F)cc2C1=O,110 nM (active)
23,CCOC(=O)c1sc(=S)n(-c2cccc(OC)c2)c1N,inactive
24,CCOCC(=O)Nc1sc2c(c1C(=O)OCC)CCCC2,inactive
25,COc1ccc(OCCCC(=O)Nc2nnc(C3CCCO3)s2)cc1 (configuration not stated),inactive
26,O=c1c(F)cn(C2CCCO2)c(=O)n1Cc1ccccc1Cl (configuration not stated),inactive

row,SMILES,max dye-equivalent concentration
1,CC(C)OC(=O)c1cc(NC(=O)C2C3CCC(O3)C2C(=O)O)cc(C(=O)OC(C)C)c1 (configuration not stated),13 nM (active)
2,CC(C)(C)c1nc(NCC2CCCO2)c2nnn(Cc3ccccc3)c2n1 (configuration not stated),inactive
3,CCCOP(=O)(c1ccc(N(C)C)cc1)C(O)c1cc(OC)c(OC)c(OC)c1 (configuration not stated),inactive
4,Cc1cccc(C)c1NC(=O)N1CC=C(n2c(=O)[nH]c3ccccc32)CC1,inactive
5,N#Cc1cccc(-c2ccc3ncnc(NCc4cccs4)c3c2)c1,inactive
6,Cn1nnc2cc(C(=O)NCCC3=CCCCC3)ccc21,inactive
7,C[C@@H](Nc1nc(-c2ccccc2)nc2c1oc1ccccc12)C(=O)O,inactive
8,Cc1c(NC(=O)c2coc(=O)c(Br)c2)c(=O)n(-c2ccccc2)n1C,220 nM (active)
9,CCCC(=O)Nc1nnc(CC(=O)OCC)s1,inactive
10,CCOC(=O)C1CCN(C(=O)c2oc3ccc(S(=O)(=O)N4CCCCCC4)cc3c2C)CC1,inactive
11,COCCN1Cc2cccc(C(=O)Nc3ccccc3OC)c2C1=O,inactive
12,CCOCCCNC(=O)c1c[nH]c2cc(C)ccc2c1=O,inactive
13,O=c1oc2c(CN3CCCCC3)c(O)ccc2c2c1CCCCC2,13000 nM (active)
14,CCOC(=O)CSc1nnc(CNC(=O)c2cccs2)n1-c1cc(OC)ccc1OC,inactive
15,CC(=O)N=c1ncn(CC(COC(C)=O)OC(C)=O)c2nc[nH]c12 (configuration not stated),inactive
16,CC(C)c1cc(CN(C)C)c(O)c(C(C)(C)C)c1,inactive
17,CS(=O)(=O)N(CC(=O)N1CCN(Cc2ccc3c(c2)OCO3)CC1)c1ccc2c(c1)OCO2,inactive
18,CCOC(=O)CCc1c(C)c2ccc(OCc3nn[nH]n3)c(C)c2oc1=O,30 nM (active)
19,O=C(CSc1nnc(-c2ccco2)n1CC1CCCO1)c1ccccc1 (configuration not stated),inactive
20,COC(=O)c1ccc(NC(=O)CSc2nnc(-c3ccncc3)n2C)cc1,inactive
21,CCOC(=O)N1CCN(C(=O)c2ccc(S(=O)(=O)c3ccc(C)cc3)c(NC(C)=O)c2)CC1,inactive
22,C[C@H](NC(=O)OC(C)(C)C)c1nnc(SCC(N)=O)o1,inactive
23,CCOc1ccc2[nH]c(=O)c(CN(CCCO)C(C)=O)cc2c1,290 nM (active)
24,CCC1SC2=NCCN2C1(O)c1ccc(Cl)cc1 (configuration not stated),inactive
25,CC(Sc1nc2ccccc2c(=O)n1Cc1ccco1)C(=O)c1ccccc1 (configuration not stated),inactive
26,O=C(O)[C@@H](S)[C@H](S)C(=O)O,inactive

row,SMILES,max dye-equivalent concentration
1,O=c1ccc2cc(S(=O)(=O)N3CCN(c4ccccc4)CC3)ccc2o1,inactive
2,CCOC(=O)c1sc(/N=C/Nc2nc(C)c(C(=O)OCC)s2)nc1C,10 nM (active)
3,CCOc1ccc2[nH]c(=O)c(CN(Cc3nnnn3CCc3ccccc3)CC3CCCO3)cc2c1 (configuration not stated),76 nM (active)
4,O=C(c1ccco1)N1CCC2(CC1)CN(c1ncccn1)C2,inactive
5,CC(=O)C1C(c2cccc(Oc3ccccc3)c2)NC(=O)NC1(O)C(F)(F)F (configuration not stated),inactive
6,CCOC(=O)N1CCC(NC(=O)C(C)n2c3ccccc3c3cnn(C)c(=O)c32)CC1 (configuration not stated),inactive
7,Cc1cccc(CNc2ccnc(-c3cccnc3)n2)c1,inactive
8,COC(=O)c1sc(NC(=O)c2csc3c2CCCC3)nc1C,inactive
9,Cc1ccc2[nH]c3c(c2c1)CN(C(=O)CN1CCN(c2ccccc2)CC1)CC3,inactive
10,CC(C)CNC(=O)c1cc(-c2ccc(Br)cc2)on1,inactive
11,CCOc1ccccc1N=C1NC(=O)CS1,inactive
12,N#Cc1c2c(c(N3CCN(CCO)CC3)n3c1nc1ccccc13)CCCC2,23 nM (active)
13,COc1ccccc1CNc1ccnc(-c2c(C)noc2C)n1,inactive
14,C#CCNc1nc(C(C)C)nc2c1nnn2Cc1ccccc1F,inactive
15,COCCn1c(=O)c(CCc2ccccc2)nc2cnc(N3CCNCC3)nc21,60 nM (active)
16,CC(=O)NC(Cc1ccc(F)cc1)C(=O)O (configuration not stated),inactive
17,CCC(=O)Nc1ccc2c(c1)nc(CCN1CCN(C)CC1)n2C,inactive
18,Cc1cc(N2CCCCC2)nc2ccc(Cc3ccc4nc(N5CCCCC5)cc(C)c4c3)cc12,43 nM (active)
19,N#Cc1cccc(NC(=O)CCC2CCCC2)c1,inactive
20,Cc1cc(C(F)(F)F)n2ncc(-c3ccccc3)c2n1,12 nM (active)
21,C/C(O)=C\c1nc(=O)c2c(C)cc(C)nc2n1-c1ccccc1,44 nM (active)
22,OCCCN1c2ccccc2Nc2nnc(-c3ccccc3)cc21,110 nM (active)
23,c1ccc(CNc2ncncc2-c2cccnc2)cc1,inactive
24,COc1ccccc1-c1nc(NCCNC(C)=O)c2ccccc2n1,inactive
25,CS(=O)(=O)N(CC(=O)N1CCN(c2cccc(Cl)c2)CC1)c1ccccc1,inactive
26,Cc1cc(C)n2nc(C(=O)Oc3ccc4c(c3)OCO4)nc2n1,inactive

row,SMILES,max dye-equivalent concentration
1,CCCCCN(C(=O)NC(=O)Nc1ccccc1C)S(C)(=O)=O,inactive
2,CN1CCN(Cc2nc3c(c(=O)n(C)c(=O)n3C)n2Cc2cccc3ccccc23)CC1,inactive
3,COCCNc1cc(-c2c(C)noc2C)ncn1,14 nM (active)
4,COc1ccc(C2C(C(=O)N3CCN(c4ccc(OC)cc4)CC3)c3ccccc3C(=O)N2C)cc1 (configuration not stated),inactive
5,CC(C)C(c1nnnn1Cc1ccccc1)N1CCC(C(N)=O)CC1 (configuration not stated),inactive
6,CCCC(=O)N(CCc1ccccc1)Cc1nc2ccccc2c(=O)[nH]1,inactive
7,CC(=NC1CCN(Cc2ccccc2)CC1)c1c(O)[nH]c(=O)[nH]c1=O,inactive
8,CC(=O)N1CCN(C(=O)c2cccc(S(=O)(=O)Nc3ccc(C)cc3)c2)CC1,inactive
9,COc1ccc(-c2nc3n(c2Br)CCC3)cc1,inactive
10,CCOC(=O)N1CCN(C(=O)C2CCN(S(C)(=O)=O)CC2)CC1,inactive
11,Cc1ccccc1CSc1nnc(-c2cccnc2)n1N,inactive
12,O=C(CN(CC1CCCO1)C(=O)CNS(=O)(=O)c1ccccc1)NCc1ccccc1 (configuration not stated),inactive
13,CCOc1cccc(-c2nnc3sc(COc4ccc(OC)cc4)nn23)c1,inactive
14,CCOc1ccccc1NC(=O)Nc1cc(OC)ccc1OC,inactive
15,Nc1ncc(-c2cc3ccccc3oc2=O)s1,inactive
16,CC(C(=O)O)N1C(=O)c2cccc3cccc1c23 (configuration not stated),14 nM (active)
17,CCOc1cc(C2C(C(=O)OC)=CN(C3CCCC3)C=C2C(=O)OC)cc(Br)c1O,230 nM (active)
18,COC(=O)c1ccc(C2NC(=O)NC(C)=C2C(=O)N(C)C)cc1 (configuration not stated),inactive
19,COc1ccccc1-c1cc(NCc2cccs2)ncn1,inactive
20,CC(C)Oc1ccc(C2NC(=O)NC2=O)cc1 (configuration not stated),inactive
21,COc1ccc2c(c1OC)C(=O)N(c1ncn[nH]1)C2,inactive
22,O=c1[nH]nc(Cc2ccccn2)c2ccccc12,inactive
23,CCOC(=O)Cc1csc(NC(=O)C(C)(C)C)n1,inactive
24,O=C(CN1C2CCC1CC(NC(=O)C1CC1)C2)NCc1ccccc1 (configuration not stated),inactive
